From PubChem BioAssay (EPA / NIEHS)
Records with an inconclusive call do not appear. Active and inactive are the calls of the source. The calls were made as follows, unless noted: active = hit-call score of the fitted dose curve at least 0.9, where 1 is the maximum; inactive = score below 0.9.

Tests used:
[1] = BSK_3C_Vis: BioMAP Diversity Plus: 3C Assay for Morphology Visualization (AID 2283025); conditions: primary human endothelial cells (HUVEC);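 also: fitted both ways so gain or loss versus DMSO counts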;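 as to AC50: light microscopy image of cell morphology used as background control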
How it was run: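 Light-microscopy visualization of HUVEC cultures at 24 h post-treatment, with DMSO as baseline for bidirectional fitting.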

[2] = read-out: Transforming growth factor beta 1 (TGFb1), TGFB1 (gene 7040); assay: BSK_BE3C_TGFb1: BioMAP Diversity Plus: BE3C Assay for Transforming growth factor beta 1 (TGFb1) Biomarker Activity (AID 2283036;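 also: TGF-b1 protein level measured by ELISA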); conditions: primary human bronchial epithelial cells; actives raise or lower the signal
How it was run: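 ELISA readout of TGF-b1 from human lung bronchial epithelial primary cells, taken 24 h post-treatment. Gain or loss of signal fitted relative to DMSO baseline, with parallel SRB staining for overt cytotoxicity.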

[3] = BSK_CASM3C_SRB: Viability Assessment in the BioMAP Diversity Plus: CASM3C Assay (AID 2283050); conditions: primary human coronary artery smooth muscle cells
[4] = read-out: Transforming growth factor beta 1 (TGFb1), TGFB1 (gene 7040); assay: BSK_KF3CT_TGFb1: BioMAP Diversity Plus: KF3CT Assay for Transforming growth factor beta 1 (TGFb1) Biomarker Activity (AID 2283072); conditions: primary human keratinocytes with fibroblasts; actives raise or lower the signal
How it was run: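 ELISA quantifies TGF-b1 at 24 h post-dose in a primary human skin co-culture of keratinocytes and fibroblasts, with gain or loss judged against DMSO. Parallel SRB total-protein staining flags overt cytotoxicity.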

CD40, CD40 (gene 958) = assay: BSK_SAg_CD40: BioMAP Diversity Plus: SAg Assay for CD40 Biomarker Activity (AID 2283088); conditions: primary human HUVEC with PBMC; actives raise or lower the signal
How it was run: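 Endpoint derived by fitting increases or decreases versus DMSO controls. CD40 is detected by fluorescence ELISA in a human vascular co-culture of endothelium and PBMC at 24 h.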

CD69, CD69 (gene 969) = assay: BSK_SAg_CD69: BioMAP Diversity Plus: SAg Assay for CD69 Biomarker Activity (AID 2283089); conditions: primary human HUVEC with PBMC; actives raise or lower the signal
How it was run: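 Primary human vascular co-culture (umbilical vein endothelium with peripheral blood mononuclear cells) exposed to test chemical for 24 h. CD69 levels quantified by fluorescence ELISA; DMSO served as negative control for bidirectional fitting.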

[5] = read-out: Monocyte Chemoattractant Protein-1 (MCP1), CCL2 (gene 6347); assay: BSK_SAg_MCP1: BioMAP Diversity Plus: SAg Assay for Monocyte Chemoattractant Protein-1 (MCP1) Biomarker Activity (AID 2283090); conditions: primary human HUVEC with PBMC; actives raise or lower the signal
How it was run: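 Values derive from bidirectional fitting of ELISA-measured MCP1 against DMSO controls. Readings were taken 24 h after dosing human vascular endothelial cells co-cultured with peripheral blood mononuclear cells under superantigen stimulation.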

[6] = read-out: Monokine induced gamma interferon (MIG), CXCL9 (gene 4283); assay: BSK_SAg_MIG: BioMAP Diversity Plus: SAg Assay for Monokine induced gamma interferon (MIG) Biomarker Activity (AID 2283092); conditions: primary human HUVEC with PBMC; actives raise or lower the signal
How it was run: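 Endothelial cells and PBMC were co-cultured, exposed to test chemicals, and sampled 24 h later. MIG was measured by ELISA, and responses were fitted in both directions relative to DMSO.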

[7] = BSK_SAg_Proliferation: Cell Proliferation Assessment in the BioMAP Diversity Plus: SAg Assay (AID 2283095); conditions: primary human HUVEC with PBMC;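 also: relative cell number as total protein by SRB absorbance in sub-confluent culture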
How it was run: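 Relative cell number in the endothelial cell/PBMC co-culture was quantified at 96 h by SRB staining (0.1% SRB, 10% TCA fixation, read at 560 nm). Curves were fitted in both directions relative to DMSO baseline.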

[8] = BSK_SAg_SRB: Viability Assessment in the BioMAP Diversity Plus: SAg Assay (AID 2283096); conditions: primary human HUVEC with PBMC;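 also: cells read one day after compound addition; hits may be either gain or loss of signal compared with DMSO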
How it was run: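 Compounds were added to a human vascular co-culture of umbilical vein endothelium and PBMC. After 24 h, parallel cultures were fixed with 10% TCA, stained with 0.1% sulforhodamine B and read at 560 nm. Gain or loss of signal was fitted relative to DMSO.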

[9] = read-out: Secreted IgG (sIgG), gene 3500; assay: BSK_BT_sIgG: BioMAP Diversity Plus: BT Assay for Secreted IgG (sIgG) Biomarker Activity (AID 2284226); conditions: primary human B cells with PBMC
How it was run: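 ELISA quantitation of secreted IgG from human B cells co-cultured with PBMC, sampled 24 h post-dosing. Values fitted relative to DMSO vehicle as baseline, positive fitting direction.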

[10] = BSK_BT_Bcell_Proliferation: Viability Assessment in the BioMAP Diversity Plus: BT Assay for B cell Proliferation (AID 2284227); conditions: primary human B cells with PBMC
How it was run: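 Read-out is absorbance at 560 nm from sulforhodamine B staining of total protein, reflecting relative cell numbers in a human B cell and PBMC co-culture after 72 h of chemical exposure. Values were referenced to DMSO.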

[11] = read-out: Interleukin 17A (IL17A), IL17A (gene 3605); assay: BSK_BT_xIL17A: BioMAP Diversity Plus: BT Assay for Interleukin 17A (IL17A) Biomarker Activity (AID 2284229); conditions: primary human B cells with PBMC
How it was run: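 Human primary B cells plus PBMC, treated 24 h with chemicals; supernatant IL-17A quantified on Luminex xMAP beads. Gain of signal over DMSO control scored as activity.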

[12] = read-out: Vascular cell adhesion molecule 1 (VCAM1), VCAM1 (gene 7412); assay: BSK_MyoF_VCAM1: BioMAP Diversity Plus: MyoF Assay for Vascular cell adhesion molecule 1 (VCAM1) Biomarker Activity (AID 2284231); conditions: primary human lung fibroblasts
How it was run: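 VCAM-1 levels, lung fibroblasts, ELISA, 24 h exposure, increase scored relative to DMSO.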

[13] = read-out: Collagen III, COL3A1 (gene 1281); assay: BSK_MyoF_CollagenIII: BioMAP Diversity Plus: MyoF Assay for Collagen III Biomarker Activity (AID 2284239); conditions: primary human lung fibroblasts
How it was run: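 Multiplexed cell assay in lung fibroblasts, harvested at 24 h post-dose. Collagen III detected by ELISA, with positive-direction fitting relative to DMSO vehicle.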

[14] = read-out: Interleukin 17F (IL17F), IL17F (gene 112744); assay: BSK_BT_xIL17F: BioMAP Diversity Plus: BT Assay for Interleukin 17F (IL17F) Biomarker Activity (AID 2284243); conditions: primary human B cells with PBMC
How it was run: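 Luminex readout of IL-17F secretion, 24 h; cells: human B cells with PBMC; positive-direction analysis, DMSO control.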

[15] = read-out: Actin alpha 1 (ACTA1), ACTA1 (gene 58); assay: BSK_MyoF_ACTA1: BioMAP Diversity Plus: MyoF Assay for Actin alpha 1 (ACTA1) Biomarker Activity (AID 2284244); conditions: primary human lung fibroblasts
How it was run: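 alpha-SMA levels read by ELISA against DMSO baseline, 24 h post-dose, in primary human lung fibroblasts. Parallel cultures stained with 0.1% SRB after 10% TCA fixation (560 nm) to flag overt cytotoxicity.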

[16] = read-out: Interleukin 2 (IL2), IL2 (gene 3558); assay: BSK_BT_xIL2: BioMAP Diversity Plus: BT Assay for Interleukin 2 (IL2) Biomarker Activity (AID 2284245); conditions: primary human B cells with PBMC
How it was run: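 Secreted IL-2 was read by Luminex xMAP from B cells co-cultured with PBMC (human primary) 24 h post-dosing; activity was analysed as gain of signal relative to DMSO vehicle.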

[17] = read-out: Basic fibroblast growth factor (bFGF), FGF2 (gene 2247); assay: BSK_MyoF_bFGF: BioMAP Diversity Plus: MyoF Assay for Basic fibroblast growth factor (bFGF) Biomarker Activity (AID 2284246); conditions: primary human lung fibroblasts
How it was run: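 bFGF was measured by ELISA in primary human lung fibroblasts 24 h after chemical addition. Signal was analysed as positive-direction change relative to DMSO baseline.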

[18] = molecular target: Retinoic acid receptor alpha (Homo sapiens) (UniProt P10276); assay: ATG_RARa_TRANS: Attagene TRANS-FACTORIAL HepG2 Assay for human Retinoic Acid Receptor alpha (RARa) (AID 2283005; active = hit-call score of the fitted dose curve at least 0.9, where 1 is the maximum)
How it was run: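 HepG2 transiently transfected with multiplex GAL4-UAS reporter units including a human RARa–GAL4 chimera; 24 h compound exposure. Reporter mRNA quantified by RT-PCR, 6-FAM labeling and capillary electrophoresis; gain of signal versus DMSO.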

Measured: AC50

Retinoic acid receptor alpha (Homo sapiens), sequence (P10276 whole entry, looked up, the tested form may be a part): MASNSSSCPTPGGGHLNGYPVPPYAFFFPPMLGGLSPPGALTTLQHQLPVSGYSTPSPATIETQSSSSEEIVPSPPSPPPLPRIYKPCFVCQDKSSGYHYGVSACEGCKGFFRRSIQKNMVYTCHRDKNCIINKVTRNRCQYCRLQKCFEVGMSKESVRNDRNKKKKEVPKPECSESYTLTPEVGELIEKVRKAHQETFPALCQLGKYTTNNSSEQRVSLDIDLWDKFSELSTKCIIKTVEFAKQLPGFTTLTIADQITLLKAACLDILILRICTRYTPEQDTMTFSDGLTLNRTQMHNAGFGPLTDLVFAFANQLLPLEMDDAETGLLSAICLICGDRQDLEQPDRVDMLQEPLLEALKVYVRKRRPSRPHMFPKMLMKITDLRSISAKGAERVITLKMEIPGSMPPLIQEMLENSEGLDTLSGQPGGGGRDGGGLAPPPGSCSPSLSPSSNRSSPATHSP

Oc1cccc2ccccc12
active: [7] 3.97 µM | [10] 2.2 µM | [13] 5.51 µM
not listed: [18]
inactive: all other assays above

CCCCCCCCCC/C=C/C1CC(=O)OC1=O (stereo not drawn)
not listed: [18]
inactive: all other assays above

COC(=O)/C=C\C(=O)OC
active: [9] 20 µM | [14] 20 µM | [16] 12.8 µM
not listed: [18]
inactive: all other assays above

CC[N+](CC)(CC(=O)Nc1c(C)cccc1C)Cc1ccccc1
active: [1] 39.8 µM
not listed: [18]
inactive: all other assays above

CCCCCC1CCCC(=O)O1 (stereo not drawn)
inactive: [18]

CCOc1ccc2c(c1)C(C)CC(C)(C)N2 (stereo not drawn)
inactive: [18]

CC(=O)c1nccs1
inactive: [18]

C/C=C(\C)C(=O)OCC/C=C\CC
inactive: [18]

CC(C)CC(=O)CC(C)CC(C)C (stereo not drawn)
active: [1] 37.8 µM | [3] 31.6 µM
not listed: [18]
inactive: all other assays above

Cc1cccnc1
not listed: [18]
inactive: all other assays above

CN1CCCC1
inactive: [18]

CCC(C)=NO
inactive: [1] | [2] | [3] | [4] | CD40, CD40 (gene 958) | CD69, CD69 (gene 969) | [5] | [6] | [7] | [8]

CC[N+](CC)(CC(=O)Nc1c(C)cccc1C)Cc1ccccc1 (tested in a mixture with another compound)
inactive: [3] | CD40, CD40 (gene 958) | CD69, CD69 (gene 969) | [5] | [6] | [7] | [8]

C1CN(CCOCCN2CCOCC2)CCO1
inactive: [3] | CD40, CD40 (gene 958) | CD69, CD69 (gene 969) | [5] | [6] | [7] | [8]
